{"source": "ChEMBL document CHEMBL3988442", "about": "“University of Dundee, Small-Polar-MMV Screening Library” (2021)", "note": "Hit rate of the full screen: of about 48,000 compounds, about 13,000 (27%) showed an effect of 50% or more. The list shows a part of the results.", "data": [{"test_system": "Wolbachia pipientis", "assay": "Anti-Wolbachia Cell-Based Screen", "format": "functional", "parameters": "scale not given: in the data most compounds retested in dose-response had high values", "settings": "5 µM", "units": {"Percent Effect": "%"}, "values": [{"compound": "COCC1CC2(CCN(c3ccccn3)CC2)CN1C(C)C.O=C(O)C(F)(F)F.O=C(O)C(F)(F)F", "note": "(stereo not given)", "Percent Effect": 104.7}, {"compound": "CCN1C[C@@H]2CN(c3cc(OC)ncn3)CCC[C@]2(C(=O)O)C1.O=C(O)C(F)(F)F", "Percent Effect": -1.589}, {"compound": "COCC1CC2(CCN(c3cccc(C)n3)CC2)CN1C(C)C.O=C(O)C(F)(F)F.O=C(O)C(F)(F)F", "note": "(stereo not given)", "Percent Effect": 94.82}, {"compound": "CC(C)CN1CCCC2(CCN(c3ccc(C#N)cn3)C2)C1.O=C(O)C(F)(F)F", "note": "(stereo not given)", "Percent Effect": -6.214}, {"compound": "Cc1ccc(N2CCC3(CCCN3Cc3ccn(C)n3)CC2)nn1.O=C(O)C(F)(F)F", "Percent Effect": 10.32}, {"compound": "COc1cc(N2CCC[C@]3(C(=O)O)CN(C(C)C)C[C@@H]3C2)ncn1.O=C(O)C(F)(F)F", "Percent Effect": 8.121}, {"compound": "COCC1CC2(CCN(c3ccc(C)nn3)CC2)CN1C(C)C.O=C(O)C(F)(F)F", "note": "(stereo not given)", "Percent Effect": 99.94}, {"compound": "Cc1cccc(CN2CC3C[C@]3(NC(=O)c3cccc(F)c3)C2)n1.O=C(O)C(F)(F)F", "note": "(stereo not given in full)", "Percent Effect": -4.676}, {"compound": "COCC1CC2(CCN(c3cc(OC)ncn3)CC2)CN1C(C)C.O=C(O)C(F)(F)F", "note": "(stereo not given)", "Percent Effect": 103.7}, {"compound": "COCC1CC2(CCN(Cc3ccccn3)CC2)CN1C(C)C", "note": "(stereo not given)", "Percent Effect": -12.67}, {"compound": "CCN1C[C@@H]2CN(Cc3cccs3)C[C@@H]2C1=O.O=C(O)C(F)(F)F", "Percent Effect": -3.908}, {"compound": "COCCNC(=O)C1(c2ccc(C)c(OC)c2)CCCC1", "Percent Effect": -0.08716}, {"compound": "COCC1CC2(CCN(CC3CC3)CC2)CN1Cc1ccccn1.O=C(O)C(F)(F)F.O=C(O)C(F)(F)F", "note": "(stereo not given)", "Percent Effect": 83.44}, {"compound": "O=C(C1CCCO1)N1CCC2(CC1)CNCCO2", "note": "(stereo not given)", "Percent Effect": -5.383}, {"compound": "CCN(CC)C[C@H]1CN2CC[C@H]1C[C@@H]2CNC(=O)c1ccco1", "Percent Effect": -16.25}, {"compound": "CNc1ncc(CN(C)c2ncnc3onc(C)c23)cn1", "Percent Effect": 70.58}, {"compound": "c1cncc(C(Cn2cnnc2)N2CCOCC2)c1", "note": "(stereo not given)", "Percent Effect": 3.663}, {"compound": "COCCN1CCO[C@H]2CN(Cc3cccc(C)n3)C[C@H]21.O=C(O)C(F)(F)F.O=C(O)C(F)(F)F", "Percent Effect": 106.4}, {"compound": "Cc1cccc(CN2C[C@@H]3OCCN(c4cnccn4)[C@@H]3C2)n1.O=C(O)C(F)(F)F", "Percent Effect": -8.161}, {"compound": "Cc1cccc(CN2C[C@@H]3OCCN(C)[C@@H]3C2)n1", "Percent Effect": 7.406}, {"compound": "CC(C)N1CCO[C@H]2CN(C(=O)Cc3cccs3)C[C@H]21.O=C(O)C(F)(F)F", "Percent Effect": 10.95}, {"compound": "CC(C)N1CCO[C@H]2CN(Cc3cc[nH]n3)C[C@H]21.O=C(O)C(F)(F)F.O=C(O)C(F)(F)F", "Percent Effect": 92.97}, {"compound": "CC(C)N1CCO[C@H]2CN(C(=O)Cc3ccsc3)C[C@H]21.O=C(O)C(F)(F)F", "Percent Effect": 16.26}, {"compound": "CC[C@H]1CN2CC[C@H]1C[C@@H]2CNCc1ccc(OC)cc1", "Percent Effect": -6.876}, {"compound": "Cc1cccc(-n2nnnc2C2(NCc3ccco3)CCCCC2)c1", "Percent Effect": 79.56}, {"compound": "COc1ccc(-n2nnnc2C2(NCc3ccco3)CCCCC2)cc1", "Percent Effect": 77.41}, {"compound": "Cc1ccc(Cl)cc1-n1nnnc1C1(N2CCCC2)CCCCC1", "Percent Effect": -13.17}, {"compound": "Clc1ccc(-n2nnnc2C2(NCc3ccco3)CCCCC2)cc1", "Percent Effect": 73.59}, {"compound": "CSc1nccc(N2CCN(C)C3(CCNC(=O)CC3)C2)n1", "note": "(stereo not given)", "Percent Effect": -8.805}, {"compound": "c1ccc(NC[C@@H]2CCC[C@@H]3CN(Cc4csnn4)C[C@@H]32)nc1", "Percent Effect": 5.24}, {"compound": "Cc1cccc(CN2CC3C[C@]3(NC(=O)c3ccoc3)C2)n1", "note": "(stereo not given in full)", "Percent Effect": -6.434}, {"compound": "CS(=O)(=O)NC1CC2(CCN(CCF)CC2)Oc2ccccc21.O=C(O)C(F)(F)F", "note": "(stereo not given)", "Percent Effect": 90.28}, {"compound": "O=C(O)C(F)(F)F.O=C(O)C(F)(F)F.O=C(O)C(F)(F)F.c1ccc(CO[C@@H]2CO[C@@]3(CCN(Cc4ccccn4)C3)C2)nc1", "Percent Effect": 19.79}, {"compound": "CS(=O)(=O)N[C@@H]1CN(Cc2ccncc2)C[C@@H]2CCCO[C@@H]21.O=C(O)C(F)(F)F.O=C(O)C(F)(F)F", "Percent Effect": -0.6746}, {"compound": "CCC(O)Cn1cc(C2=CCN(Cc3cc(O)nc(C)n3)CC2)cn1", "note": "(stereo not given)", "Percent Effect": 5.407}, {"compound": "Cl.Cl.Cn1ccc(CN2CCOCC23CCNCC3)n1", "Percent Effect": -7.915}, {"compound": "CN(Cc1ccccc1)c1ncccc1CNC1CN2CCC1CC2", "note": "(stereo not given)", "Percent Effect": -8.195}, {"compound": "CN(CCc1ccccc1)Cc1c(C2CC2)[nH]c2ncccc12", "Percent Effect": 128}, {"compound": "c1cnc(NC[C@H]2OC[C@@H]3CCN(Cc4ccncc4)C[C@@H]32)nc1", "Percent Effect": 115}, {"compound": "O=C(O)C(F)(F)F.O=C(O)C(F)(F)F.O=C(O)C(F)(F)F.c1cnc(NC[C@H]2OC[C@@H]3CCN(Cc4nccs4)C[C@@H]32)nc1", "Percent Effect": 101}, {"compound": "c1csc(CN2CC[C@H]3C[C@H](c4ccncn4)O[C@@H]3C2)c1", "Percent Effect": 13.32}, {"compound": "Cn1cc(CN2CC[C@H]3CO[C@H](CNc4ncccn4)[C@H]3C2)cn1.O=C(O)C(F)(F)F.O=C(O)C(F)(F)F", "Percent Effect": -23.96}, {"compound": "c1ccc(CN2CC[C@H]3CO[C@H](CNc4ncccn4)[C@H]3C2)nc1", "Percent Effect": -4.696}, {"compound": "O=C(O)C(F)(F)F.O=C(O)C(F)(F)F.O=C(O)C(F)(F)F.c1cnc(NC[C@H]2OC[C@@H]3CCN(Cc4cccnc4)C[C@@H]32)nc1", "Percent Effect": 106.3}, {"compound": "O=C(O)C(F)(F)F.O=C(O)C(F)(F)F.c1ccc(CN2CC[C@H]3CO[C@H](CNc4ncccn4)[C@H]3C2)cc1", "Percent Effect": 109.8}]}]}
